# Data published in PubChem BioAssay (NCATS).
# Results filed as inconclusive are left out. A call without a number means that no potency is given here. The source made the active and inactive calls. Calls come from the whole dose curve; as a rule, active = well fitted curve in the direction sought with a large enough effect; inconclusive = small, poorly fitted or top-dose-only effect, or another doubt; inactive = no such curve, though single readings can be large; an effect the other way counts as inactive or inconclusive.
# What was measured:
# [1] = qHTS of pediatric cancer cell lines to identify multiple opportunities for drug repurposing: Confirmatory screen for NB1643 cells (AID 1347109); note: nearly all actives have a fitted effect of over 45% in size; note: potency is the fitted concentration of half-maximal effect
# Procedure, shortened: (§1)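 Viability after 48 h compound treatment at 37C, 500-1,000 cells/well, read as ATP luminescence with CellTiter-Glo. Primary screens used 11-point (MIPE, 0.78 nM-46 µM) or 8-point (NPC, 0.59 nM-46 µM) final concentrations; follow-up screens used 11-point dilutions.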
# [2] = qHTS of pediatric cancer cell lines to identify multiple opportunities for drug repurposing: Confirmatory screen for A673 cells (AID 1347110); note: nearly all actives have a fitted effect of over 65% in size; note: potency is the fitted concentration of half-maximal effect
# Procedure, shortened: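 Cells plated at 500-1,000/well were treated five hours later with multi-point dilutions up to 46 µM final. After two days, CellTiter-Glo was added and luminescence read.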
# [3] = qHTS of pediatric cancer cell lines to identify multiple opportunities for drug repurposing: Confirmatory screen for SK-N-MC cells (AID 1347111);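 note: cells exposed to compound for 48 h before the readout; nearly all actives have a fitted effect of over 70% in size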; note: potency is the fitted concentration of half-maximal effect
# Procedure, shortened: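 SK-N-MC cells at 500-1,000 cells/well in growth media were pre-incubated 5 h, then exposed to compounds at 11-point dilutions for 48 h at 37 degrees C, 5% CO2. Viability was read as CellTiter-Glo luminescence.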
# [4] = qHTS of pediatric cancer cell lines to identify multiple opportunities for drug repurposing: Confirmatory screen for BT-12 cells (AID 1347112); note: nearly all actives have a fitted effect of over 55% in size; note: potency is the fitted concentration of half-maximal effect
# Procedure, shortened: as §1
# [5] = qHTS of pediatric cancer cell lines to identify multiple opportunities for drug repurposing: Confirmatory screen for NB-EBc1 cells (AID 1347115); note: nearly all actives have a fitted effect of over 45% in size; note: potency is the fitted concentration of half-maximal effect
# Procedure, shortened: as §1
# [6] = qHTS of pediatric cancer cell lines to identify multiple opportunities for drug repurposing: Confirmatory screen for SJ-GBM2 cells (AID 1347116); note: nearly all actives have a fitted effect of over 60% in size; note: potency is the fitted concentration of half-maximal effect
# Procedure, shortened: (§2)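 Viability measured as metabolically active cells via CellTiter-Glo luminescence following 48 hours of compound exposure, 11-point dilutions in confirmatory testing. 500-1,000 cells/well plated 5 hours before dosing; controls were DMSO and 2.3 µM bortezomib.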
# [7] = qHTS of pediatric cancer cell lines to identify multiple opportunities for drug repurposing: Confirmatory screen for BT-37 cells (AID 1347117); note: nearly all actives have a fitted effect of over 55% in size; note: potency is the fitted concentration of half-maximal effect
# Procedure, shortened: as §1
# [8] = qHTS of pediatric cancer cell lines to identify multiple opportunities for drug repurposing: Confirmatory screen for TC32 cells (AID 1347118); note: nearly all actives have a fitted effect of over 65% in size; note: potency is the fitted concentration of half-maximal effect
# Procedure, shortened: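 qHTS, TC32, 48 h drug treatment, CellTiter-Glo luminescence as a proxy for metabolically active cells; primary top concentration 46 µM (MIPE 11-pt, NPC 8-pt); confirmatory 11-pt.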
# [9] = qHTS of pediatric cancer cell lines to identify multiple opportunities for drug repurposing: Confirmatory screen for control Hh wild type fibroblast cells (AID 1347121); note: nearly all actives have a fitted effect of over 70% in size
# Procedure, shortened: as §1
# [10] = qHTS of pediatric cancer cell lines to identify multiple opportunities for drug repurposing: Confirmatory screen for U-2 OS cells (AID 1347122); note: nearly all actives have a fitted effect of over 65% in size; note: potency is the fitted concentration of half-maximal effect
# Procedure, shortened: as §1
# [11] = qHTS of pediatric cancer cell lines to identify multiple opportunities for drug repurposing: Confirmatory screen for Rh41 cells (AID 1347123);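 note: 48 h compound exposure; nearly all actives have a fitted effect of over 60% in size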; note: potency is the fitted concentration of half-maximal effect
# Procedure, shortened: as §1
# [12] = qHTS of pediatric cancer cell lines to identify multiple opportunities for drug repurposing: Confirmatory screen for RD cells (AID 1347124);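 note: cells exposed to compound for 48 h before viability readout; nearly all actives have a fitted effect of over 65% in size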; note: potency is the fitted concentration of half-maximal effect
# Procedure, shortened: as §1
# [13] = qHTS of pediatric cancer cell lines to identify multiple opportunities for drug repurposing: Confirmatory screen for Saos-2 cells (AID 1347127); note: nearly all actives have a fitted effect of over 60% in size; note: potency is the fitted concentration of half-maximal effect
# Procedure, shortened: as §1
# [14] = qHTS of pediatric cancer cell lines to identify multiple opportunities for drug repurposing: Confirmatory screen for LAN-5 cells (AID 1347113)
# Procedure, shortened: as §1
# [15] = qHTS of pediatric cancer cell lines to identify multiple opportunities for drug repurposing: Confirmatory screen for DAOY cells (AID 1347114); note: nearly all actives have a fitted effect of over 65% in size; note: potency is the fitted concentration of half-maximal effect
# Procedure, shortened: as §2
# [16] = target: N-terminal Xaa-Pro-Lys N-methyltransferase 1 (Homo sapiens) (UniProt Q9BV86); test: qHTS Assay for Inhibitors of N-terminal methyltransferase 1 (NTMT1): LOPAC validation of the NTMT1 SAHH-coupled ThioGlo3 Assay (AID 1347143);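 note: SAH from peptide methylation measured as thiol fluorescence via SAHH coupling and ThioGlo3; nearly all actives have a fitted effect of over 70% in size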; note: potency is the fitted concentration of half-maximal effect
# Sequence of N-terminal Xaa-Pro-Lys N-methyltransferase 1 (Homo sapiens) (Q9BV86 whole entry, looked up): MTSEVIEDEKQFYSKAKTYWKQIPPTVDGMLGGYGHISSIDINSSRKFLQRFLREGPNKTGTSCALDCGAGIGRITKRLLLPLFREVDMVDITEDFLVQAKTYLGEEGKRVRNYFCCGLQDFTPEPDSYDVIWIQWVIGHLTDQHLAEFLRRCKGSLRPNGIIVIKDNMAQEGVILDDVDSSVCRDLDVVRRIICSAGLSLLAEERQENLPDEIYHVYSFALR
# Procedure, shortened: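 Steps: dispense 125nM NTMT1; pin-transfer test compounds at several concentrations, with 1uM RCC1-6 peptide as control; incubate 1 min; start with reagent holding 100uM SAM, 10uM SAHH, 15uM ThioGlo3; read at 0 and 30 min.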
# [17] = tested on: Zika virus NS2B-NS3 protease (unlinked); test: Optimization of GU AMC qHTS for Zika virus inhibitors: Unlinked NS2B-NS3 protease assay (AID 1347151); note: nearly all actives have a fitted effect of over 80% in size; note: potency is the fitted concentration of half-maximal effect
# Procedure, shortened: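 Percent inhibition is derived from the 15-min change in AMC fluorescence, normalized against no-inhibitor and no-enzyme controls, then fitted to a 4-parameter Hill curve. Aprotinin was the intraplate control.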
# [18] = qHTS of pediatric cancer cell lines to identify multiple opportunities for drug repurposing: Confirmatory screen for MG 63 (6-TG R) cells (AID 1347119); note: nearly all actives have a fitted effect of over 55% in size; note: potency is the fitted concentration of half-maximal effect
# Procedure, shortened: as §1
# Furin (Homo sapiens) = Furin (Homo sapiens) (UniProt P09958); test: Furin counterscreen qHTS for Zika virus inhibitors (AID 1347149); note: nearly all actives have a fitted effect of over 70% in size; note: potency is the fitted concentration of half-maximal effect
# Sequence of Furin (Homo sapiens) (P09958 whole entry, looked up): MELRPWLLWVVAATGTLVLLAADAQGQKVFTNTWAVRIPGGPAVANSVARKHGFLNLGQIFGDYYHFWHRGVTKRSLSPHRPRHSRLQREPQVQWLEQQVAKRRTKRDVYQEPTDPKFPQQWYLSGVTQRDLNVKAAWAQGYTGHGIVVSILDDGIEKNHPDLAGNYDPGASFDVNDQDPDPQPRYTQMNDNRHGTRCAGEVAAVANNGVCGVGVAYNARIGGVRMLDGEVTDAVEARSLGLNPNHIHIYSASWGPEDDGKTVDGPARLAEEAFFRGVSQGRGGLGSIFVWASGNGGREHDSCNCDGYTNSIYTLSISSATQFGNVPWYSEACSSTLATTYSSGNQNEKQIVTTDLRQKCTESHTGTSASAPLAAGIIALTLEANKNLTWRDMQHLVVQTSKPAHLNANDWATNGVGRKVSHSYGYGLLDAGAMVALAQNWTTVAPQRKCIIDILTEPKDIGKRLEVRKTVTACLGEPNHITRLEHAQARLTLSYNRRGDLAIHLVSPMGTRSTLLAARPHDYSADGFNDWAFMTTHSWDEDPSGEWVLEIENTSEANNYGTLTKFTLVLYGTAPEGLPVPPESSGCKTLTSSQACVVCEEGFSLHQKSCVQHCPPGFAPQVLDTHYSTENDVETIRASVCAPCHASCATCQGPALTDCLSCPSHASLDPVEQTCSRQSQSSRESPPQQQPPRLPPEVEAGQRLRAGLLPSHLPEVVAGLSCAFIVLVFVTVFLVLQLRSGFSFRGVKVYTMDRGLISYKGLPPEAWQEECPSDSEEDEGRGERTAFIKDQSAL
# Procedure, shortened: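 Counterscreen measures cleavage of 2 microM BOC-RVRR-AMC, below its ~15 microM Km, by 5 nM full-length human furin at pH 7.0 after a 15-min compound preincubation. Inhibition derives from the 15-min fluorescence increase at 37C.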
# [19] = tested on: Zika virus NS2B-NS3 protease (linked construct); test: Confirmatory screen NINDS AMC qHTS for Zika virus inhibitors (AID 1347152); note: nearly all actives have a fitted effect of over 70% in size; note: potency is the fitted concentration of half-maximal effect
# Procedure, shortened: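 In this dose-response qHTS, AMC release from 10 microM Bz-Nle-KRR-AMC by 1 nM linked protease is measured over 15 minutes (about 20% conversion) at pH 8.0. Percent inhibition is fitted to a 4-parameter Hill curve.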
compound,measurement,setting,value
Cc1ccccc1-n1c(Cn2cnc3c(N)ncnc32)nc2cccc(C)c2c1=O,Potency,[1],inactive
same,Potency,[2],inactive
same,Potency,[3],inactive
same,Potency,[4],inactive
same,Potency,[5],inactive
same,Potency,[6],inactive
same,Potency,[7],inactive
same,Potency,[8],inactive
same,Potency,[9],inactive
same,Potency,[10],inactive
same,Potency,[11],inactive
same,Potency,[12],inactive
same,Potency,[13],inactive
O=C(N[C@H]1CN2CCC1CC2)c1ccc(Cl)cc1,Potency,[1],16.5 µM (active)
same,Potency,[2],1.65 µM (active)
same,Potency,[3],1.17 µM (active)
same,Potency,[4],inactive
same,Potency,[14],23.3 µM (active)
same,Potency,[15],inactive
same,Potency,[5],inactive
same,Potency,[6],585 nM (active)
same,Potency,[7],inactive
same,Potency,[8],1.65 µM (active)
same,Potency,[9],inactive
same,Potency,[12],414 nM (active)
same,Potency,[16],inactive
same,Potency,[17],inactive
O=C1C(I)=CC(=C(c2cc(I)c(O)c(I)c2)c2ccccc2C(=O)O)C=C1I,Potency,[1],inactive
same,Potency,[2],3.69 µM (active)
same,Potency,[4],inactive
same,Potency,[5],inactive
same,Potency,[7],inactive
same,Potency,[18],inactive
same,Potency,[9],inactive
same,Potency,[11],9.27 µM (active)
same,Potency,[12],inactive
same,Potency,[13],inactive
same,Potency,Furin (Homo sapiens),18.7 µM (active)
C[C@@H]1O[C@@H](O[C@@H]2C=C3CC[C@@H]4[C@@H](CC[C@]5(C)[C@H](c6ccc(=O)oc6)CC[C@@]45O)[C@@]3(C)CC2)[C@H](O)[C@H](O)[C@H]1O,Potency,[1],0.0827 µM (active)
same,Potency,[2],0.0522 µM (active)
same,Potency,[3],0.0329 µM (active)
same,Potency,[4],41.4 nM (active)
same,Potency,[14],0.0585 µM (active)
same,Potency,[15],7.4 nM (active)
same,Potency,[5],26.1 nM (active)
same,Potency,[6],58.5 nM (active)
same,Potency,[7],13.1 nM (active)
same,Potency,[8],0.0233 µM (active)
same,Potency,[18],7.4 nM (active)
same,Potency,[10],16.5 nM (active)
same,Potency,[11],0.0165 µM (active)
same,Potency,[12],16.5 nM (active)
same,Potency,[13],185 nM (active)
O=[N+]([O-])c1c(Cl)c(Cl)cc(Cl)c1Cl,Potency,Furin (Homo sapiens),inactive
C=CCN1CC[C@]23CCCCC2[C@H]1Cc1ccc(O)cc13 (stereo partly specified),Potency,Furin (Homo sapiens),inactive
CC(C)Oc1cccnc1N(C)C1CCN(Cc2ccccc2)CC1,Potency,[16],56.2 µM (active)
same,Potency,[17],29.9 µM (active)
same,Potency,[19],inactive
CC(=O)N(C)c1cccc(-c2ccnc3c(C(=O)c4cccs4)cnn23)c1,Potency,Furin (Homo sapiens),24.1 µM (active)
same,Potency,[19],24.1 µM (active)
O=C(O)c1cc(Oc2ccc(C(F)(F)F)cc2Cl)ccc1[N+](=O)[O-],Potency,Furin (Homo sapiens),inactive
CC(Cc1ccc(O)cc1)NCC(O)c1cc(O)cc(O)c1 (stereo unspecified),Potency,[17],inactive
CNCCc1c[nH]c2ccc(O)cc12,Potency,[17],inactive
C[C@]12N[C@H](Cc3ccccc31)c1ccccc12,Potency,[16],inactive
same,Potency,[17],inactive
CC[C@@H](C(N)=O)N1CCCC1=O,Potency,[16],inactive
same,Potency,[17],inactive
NC(=O)CN1CC(O)CC1=O (stereo unspecified),Potency,[16],inactive
same,Potency,[17],inactive
CCCN1CCO[C@@H]2c3cc(O)ccc3OC[C@H]21,Potency,[17],inactive
NC1CCc2cc(O)c(O)cc2C1 (stereo unspecified),Potency,[16],22.4 µM (active)
same,Potency,[17],inactive
Cc1nccc2c1[nH]c1ccccc12,Potency,[16],79.4 µM (active)
same,Potency,[17],26.7 µM (active)
Oc1ccc2c3c1O[C@H]1c4[nH]c5c(c4C[C@@]4(O)[C@@H](C2)N(CC2CC2)CC[C@]314)C[C@@]1(O)[C@H]2Cc3ccc(O)c4c3[C@@]1(CCN2CC1CC1)[C@H]5O4,Potency,[17],inactive
c1ccc(C2(c3ccccc3)CC2C2=NCCN2)cc1 (stereo unspecified),Potency,[16],inactive
same,Potency,[17],inactive
C[N+](C)(C)CC(=O)O,Potency,[17],inactive
c1ccc2sc(C3(N4CCCCC4)CCCCC3)cc2c1,Potency,[16],inactive
same,Potency,[17],inactive
CN[C@@H]1C[C@@H](c2ccc(Cl)c(Cl)c2)c2ccccc21,Potency,[17],inactive
Cn1cnc(CCN)c1,Potency,[16],inactive
same,Potency,[17],inactive
NC1CC1c1ccccc1 (stereo unspecified),Potency,[16],inactive
same,Potency,[17],inactive
CS(=N)(=O)CC[C@H](N)C(=O)O (stereo partly specified),Potency,[16],inactive
same,Potency,[17],inactive
NC(N)=NOCCC(N)C(=O)O (stereo unspecified),Potency,[16],inactive
same,Potency,[17],inactive
NCc1cc(=O)[nH]o1,Potency,[16],inactive
same,Potency,[17],inactive
COC(=O)[C@@H](N)CCCN=C(N)N[N+](=O)[O-],Potency,[16],inactive
same,Potency,[17],inactive
C[C@@H](N)Cc1cnc[nH]1,Potency,[16],inactive
same,Potency,[17],inactive
C[N+]1(C)C2CCC1CC(OC(=O)C(CO)c1ccccc1)C2 (stereo unspecified),Potency,[16],inactive
same,Potency,[17],inactive
CCCN(CCC)C1CCc2ccc(O)cc2C1 (stereo unspecified),Potency,[16],inactive
same,Potency,[17],inactive
c1ccc(CCCN2CCN(CCOC(c3ccccc3)c3ccccc3)CC2)cc1,Potency,[17],inactive
Nc1c(Cl)c(Cl)c(Cl)c(Cl)c1Cl,Potency,Furin (Homo sapiens),inactive
C[C@@H]1O[C@H](C[N+](C)(C)C)C[C@H]1O,Potency,[16],inactive
same,Potency,[17],inactive
NCCc1c[nH]c2ccc(O)cc12,Potency,[17],inactive
C[C@]12CCC3C(CC[C@H]4C[C@H](O)CC[C@]34C)C1CC[C@@H]2C(=O)CO (stereo partly specified),Potency,[16],inactive
same,Potency,[17],inactive
NC(=NCCC[C@H](N)C(=O)O)N[N+](=O)[O-],Potency,[16],inactive
same,Potency,[17],inactive
CNCCc1ccc(O)c(O)c1,Potency,[17],inactive
NC(CP(=O)(O)O)C(=O)O (stereo unspecified),Potency,[16],inactive
same,Potency,[17],inactive
